# Reference: PubChem BioAssay (Tox21)
# Where “and” joins values, the source holds several entries; their conditions need not be identical. Equal entries are not always repeated. Inconclusive results are not listed. Calls of active or inactive are those of the source. Calls come from the whole dose curve; as a rule, active = well fitted cell-killing curve with a large enough effect in the repeat runs; inconclusive = weak or mixed curves, or effect the other way; inactive = no such curve, though single readings can be large or run the other way.
# Experiment: qHTS assay to identify small molecule antagonists of the glucocorticoid receptor (GR) signaling pathway - cell viability counter screen (AID 720693); note: nearly all actives have a fitted effect of over 55% in size
# Settings: GR-bla HeLa viability, CellTiter-Glo luminescence, 18 h, with 5 nM dexamethasone present; series mostly up to 58.5 µM; viability change, negative = cytotoxic: at the top concentration
# Excerpt: National Center for Advancing Translational Sciences [NCATS]
# NIH Chemical Genomics Center [NCGC]
# U.S. Environmental Protection Agency [EPA]
# National Institutes of Environmental Health Sciences [NIEHS]
# National Toxicology Program [NTP]
# U.S. Food and Drug Administration [FDA]
# The Glucocorticoid receptor (GR) is one of the members of the nuclear receptor family of ligand-dependent transcription factors. GR plays a critical role in carbohydrate, protein and lipid metabolisms and programmed cell death. CellSensor GR-bla HeLa cell line (Invitrogen) contains a beta-lactamase reporter gene under the control of the glucocorticoid response element stably integrated into HeLa cells, a cervical cancer cell line that expresses glucocorticoid receptor. The activation of the reporter gene under culture conditions can be detected by fluorescence intensity. This cell line has been used to screen the Tox21 10K compound library and to identify the compounds that inhibit the GR signaling. The cytotoxicity of the Tox21 compound library against the GR-bla HeLa cell line was tested in parallel by measuring the cell viability using CellTiter-Glo assay in the same wells.
# Tox21 Assay Protocol Summary:
# The GR-bla HeLa cells were dispensed at 1500 cells/5 ul/well in 1536-well black wall/clear bottom plates using a Multidrop Combi (ThermoFisher Scientific, Waltham, MA) dispenser. After the assay plates were incubated at a 37 C/5% CO2 incubator for 4 hours, 23 nL of compounds dissolved in DMSO, positive controls or DMSO only was transferred to the assay plate by a pintool station (Kalypsys, San Diego, CA), followed by addition of 1 uL of dexamethasone (5 nM, final concentration in the well). The plates were incubated at 37 C for 18 hours. After 1 uL of LiveBLAzerTM B/G FRET substrate was added using a Flying Reagent Dispenser (Aurora Discovery, San Diego, CA), the plates were incubated at room temperature (RT) for 2 hours, and fluorescence intensity was measured by an Envision plate reader (PerkinElmer, Shelton, CT). After measurement of bla assay, 3 ul CellTiter-Glo (Promega, Madison, WI) was added to measure the cytotoxicity and the plates were then incubated at RT for 30 min. The luminescence was measured using a ViewLux (Perkin Elmer) plate reader.
# % is set by controls: 0 for no effect and ±100 for the full control effect; potency is the fitted concentration of half-maximal effect.
Structure (SMILES),"viability change, negative = cytotoxic",Potency
CCCCOCN(C(=O)CCl)c1c(CC)cccc1CC,-20.8% (inactive),–
CC(C)CCCCCOC(=O)c1ccccc1C(=O)OCCCCCC(C)C,-8.37% (inactive),–
CCOC(=O)C1(c2ccccc2)CCN(CCC(C#N)(c2ccccc2)c2ccccc2)CC1,-21.7% [at 78.9 µM] (inactive),–
CC(C)[C@H](C(=O)O[C@H](C#N)c1cccc(Oc2ccccc2)c1)c1ccc(Cl)cc1,13.7% (inactive),–
C[C@H]1CC[C@@H]2[C@@H](C)[C@H]3[C@H](C[C@H]4[C@@H]5CC=C6CC(O[C@@H]7O[C@H](CO)[C@H](O)[C@H](O[C@@H]8O[C@H](CO)[C@@H](O)[C@H](O)[C@H]8O)[C@H]7O[C@H]7O[C@@H](C)[C@H](O)[C@@H](O)[C@H]7O)CC[C@]6(C)[C@H]5CC[C@]34C)N2C1 (stereo not given in full),-6.81% [at 78.9 µM] (inactive),–
CC(=O)OC1(c2ccccc2)CCN(CCc2ccccc2)CC1,-5.55% [at 78.9 µM] (inactive),–
Nc1ccccc1C(=O)Oc1ccc2ccccc2c1,4.06% (inactive),–
CC1(C)[C@H](C(=O)O[C@H](C#N)c2cccc(Oc3ccccc3)c2)[C@@H]1/C=C(\Cl)C(F)(F)F,-12.2% (inactive),–
CCC(C)(C)C(=O)OC1=C(c2ccc(Cl)cc2Cl)C(=O)OC12CCCCC2,-5.45% (inactive),–
BrC(Br)C(Br)(Br)Br,0.503% [at 78.9 µM] (inactive),–
N#C/C=C/C#N,-1.85% [at 78.9 µM] (inactive),–
ClC(Cl)=C(Cl)Cl,6.32% (inactive),–
BrCBr,8.99% [at 78.9 µM] (inactive),–
N#CC(Cl)Cl,-3.71% (inactive),–
O=[N+]([O-])O.O=[N+]([O-])O.[Cd],-6.62% (inactive),–
Nc1ccc(Cc2ccc(N)c(Cl)c2)cc1Cl,–,53.1 µM (active)
c1ccc2c(c1)OCC(C1=NCCN1)O2 (stereo not given),-8.81% (inactive),–
Oc1ccc(C(=C(Cl)Cl)c2ccc(O)cc2)cc1,21.3% (inactive),–
O=C(NC(=O)c1c(F)cccc1F)Nc1cc(Cl)c(OC(F)(F)C(F)F)c(Cl)c1,-1.03% (inactive),–
CC(=O)C(Cl)(Cl)Cl,-12.8% (inactive),–

Structure (SMILES),"viability change, negative = cytotoxic",Potency
CC(C)CC(C)N (stereo not given),2.29% (inactive),–
CC1(C)CC/C(=C/c2ccc(Cl)cc2)C1(O)Cn1cncn1 (stereo not given),24.4% (inactive),–
CN(C)C(=S)S,–,inactive
Nc1ccc(Sc2ccc(N)cc2)cc1,18.3% (inactive),–
CC(=O)Nc1ccc2c(c1)Cc1ccccc1-2,7% [at 78.9 µM] (inactive),–
CCOP(=S)(OCC)OC(Cl)C(Cl)(Cl)Cl (stereo not given),23.8% (inactive),–
CCCN(CCC)CCc1c[nH]c2ccccc12,-11.4% (inactive),–
O=C(O)c1cc[c]([Hg][Cl])cc1,7.82% (inactive),–
COP(=O)(OC)SCn1c(=O)oc2cc(Cl)cnc21,–,49 µM (active)
CCCCCCCCCBr,-2.93% [at 78.9 µM] (inactive),–
CN(C)CCc1c[nH]c2ccc(O)cc12,-2.72% (inactive),–
C[C@@H]1O[C@@H](O[C@H]2C[C@@H](O)[C@]3(CO)[C@H]4[C@H](O)C[C@]5(C)[C@@H](C6=CC(=O)OC6)CC[C@]5(O)[C@@H]4CC[C@]3(O)C2)[C@H](O)[C@H](O)[C@H]1O,–,379 nM (active) and 213 nM (active) and 58.5 nM (active)
CC[C@H]1C[C@@H]2C[C@H]3c4[nH]c5ccc(OC)cc5c4CCN(C2)[C@@H]13,9.2% (inactive),–
COc1cccc(C(=O)CCN[C@@H](C)[C@H](O)c2ccccc2)c1,-0.0873% (inactive),–
O=[N+]([O-])c1cc(C(F)(F)F)c(Cl)c([N+](=O)[O-])c1Cl,–,12.3 µM (active)
CCCCCCCCCCCCCCCCCCn1cc[n+](C)c1,–,24.4 µM (active)
[CH3][Hg][Cl],–,19.5 µM (active)
COC(=O)N(C(=O)N1CO[C@@]2(C(=O)OC)Cc3cc(Cl)ccc3C2=N1)c1ccc(OC(F)(F)F)cc1,0.405% (inactive),–
CN(C)C1CSSSC1,16.9% (inactive),–
Clc1ccc(CSC(Cn2ccnc2)c2ccc(Cl)cc2Cl)cc1 (stereo not given),1.05% [at 27 µM] (inactive),–
